SNCA expr inh = Primary qHTS assay for inhibitors of alpha-synuclein gene (SNCA) expression. HEK-293 SNCA-luciferase knock-in, luminescence, 24 h. 140,000 tested, 0.17% active. AID 1671194, 2021. Potency, µM (series often up to 57.2 µM), actives largely listed as inhibitors; also: nearly all actives have a fitted effect of over 45% in size
HEK293 viab = GF-AFC viability counterscreen for inhibitors of alpha-synuclein gene (SNCA) expression; 150,000 tested, 0.12% active; Potency, µM (doses to about 57.1 µM), hits mostly cytotoxic; HEK-293-SNCA-luc viability, GF-AFC fluorescence, 24 h; AID 1671193, 2021; also: nearly all actives have a fitted effect of over 30% in size
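HEK-293-SNCA-luc cells (1500/well) plated 24 h, then exposed 24 h to a dilution series; GF-AFC added 30 min at 37C, fluorescence 405/540 nm; normalised to medium-only and DMSO wells, Hill fit.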
IP6K1 inh = Primary qHTS assay for small molecule inhibitors of Inositol hexaphosphate kinase 1 (IP6K1); activity change, % (series mostly up to about 58 µM); 140,000 tested, 0.81% active; IP6K1 kinase, ADP-Glo luminescence, 2 h; stronger effect = lower value; Inositol hexakisphosphate kinase 1 (Homo sapiens), Q92551; in the data active = activity change below about -25%
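ADP-Glo luminescence measures ADP made by human IP6K1 during a 2 h RT reaction with ATP/IP6 (mix at 1.3 mM/130 uM); top library doses 57.5 and 19.1 uM final.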
KDM5B inhibitor = Primary screen for KDM5B Histone Demethylases FDH-coupled qHTS. AID 1347165, 2019. 220,000 tested, 2.6% active. KDM5B demethylase, FDH-coupled NADH fluorescence (FDH is formaldehyde dehydrogenase). Lysine-specific demethylase 5B (Homo sapiens), Q9UGL1. Potency, µM (series often up to 57.7 µM), actives largely listed as inhibitors; also: nearly all actives have a fitted effect of over 70% in size
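Compound dilutions met 200 nM (final) KDM5BΔAP for 10 min at room temperature before substrate addition. The substrate mix held 12.5 µM H3K4me3 with cofactors 25 µM α-ketoglutarate and 50 µM Fe²⁺. NADH signal gain over 30 min defined activity.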
Hits are given with their value; – = inactive; ? = inconclusive; · = no result given; ! = not confirmed by another sample. Compounds with a hit are over-represented: about 3% of the library has one in this group of screens. Unless noted, calls follow the shape of the dose curve; as a rule, active = well fitted curve in the direction sought with a large enough effect; inconclusive = small, poorly fitted or top-dose-only effect, or another doubt; inactive = no such curve, though single readings can be large; an effect the other way counts as inactive or inconclusive.

SMILES	SNCA expr inh	HEK293 viab	IP6K1 inh	KDM5B inhibitor
COc1ccc(N2C(=O)CSC23CCN(C(=O)c2ccccc2Br)CC3)cc1	–	–	–	35.5µM
Cc1ccc(CNC(=O)Nc2ccccc2Cl)cc1	·	·	·	–
COC[C@@H]1[C@H](C(=O)Nc2ccc(OC)nc2)CCC(=O)N1C	–	–	–	?
COc1ccc(CC(=O)NC2CCN(c3nc4ncccc4o3)CC2)cc1	–	–	–	31.6µM
C=CCNC(=O)C(NC(=O)c1ccc(OC)cc1)C1CCN(C(=O)C2CC2)CC1 (stereo not drawn)	–	–	–	–
CCOc1ccc(S(=O)(=O)N(CC)CC)cc1NC(=O)C1CCN(c2ccc(C#N)cn2)CC1	·	·	·	–
COc1ccc(Nc2ccnc(N3CCCC(C(=O)NCc4cccs4)C3)n2)cc1 (stereo not drawn)	–	–	–	·
O=C(Nc1ccc(Oc2ccccc2)cc1)N[C@H]1CO[C@H]2[C@@H]1OC[C@H]2OC(=O)Nc1cccc2ccccc12	?	–	–	?
COCCN1Cc2ccc(NCc3ccccc3)nc2C(C)(C(=O)NCc2ccccc2)C1 (stereo not drawn)	–	–	–	28µM
Cc1ccc(NC(=O)N2Cc3[nH]cnc3C[C@H]2c2nc(-c3ccc4ccccc4c3)no2)cc1	–	–	–	22µM
CCCCc1nnc2sc(-c3ccc(OCC)c(OCC)c3)nn12	·	·	·	–
C=CCOC(=O)C1=C(C)N=C2SC=C(CC(=O)N3CCCC3)N2C1c1ccccc1Cl (stereo not drawn)	–	–	–	28µM
CCn1cnnc1-c1nn(C)c2c1CN(C(=O)CCC1CCCC1)CC2	–	–	–	22µM
CN1CCCC2(C1)CN(C)c1ccc(C(=O)Nc3ccccc3)cc12 (stereo not drawn)	–	–	–	?
COc1ccc(CC(=O)N2CCN(c3nc4ncccc4o3)CC2)cc1	–	–	–	?
Cc1cc2cc(-c3c(C)noc3C)nc(Nc3ccc(F)cc3)c2o1	–	–	–	31.6µM
COc1ccc(-c2cn3c(n2)CO[C@@H](CNS(C)(=O)=O)C3)cc1	–	–	–	?
O=C(Nc1ccccc1)c1nc2c(o1)CCN(Cc1ccc(F)c(Cl)c1)CC2	–	–	–	28.2µM
COc1ccc(C2Cn3nnc(C(=O)N4CCN(C(=O)c5ccc(C)s5)CC4)c3CO2)cc1 (stereo not drawn)	?	–	–	?
COc1ccc2nc([C@H]3CCN(C(C)C)C3)[nH]c2c1	–	–	–	31.6µM
CCCCCn1nc(C(=O)OC(C)C(=O)Nc2ccc(NC(C)=O)cc2)c2ccccc2c1=O (stereo not drawn)	·	·	·	–
Cn1ccnc1-c1ccc(N2CCCC(CO)(CCOc3ccccc3)C2)nn1 (stereo not drawn)	–	?	–	31.6µM
CCC(=O)Oc1ccc2c(=O)c(Oc3cc(C)cc(C)c3)c(C(F)(F)F)oc2c1	·	·	·	–
Cc1ccc(CNCc2ccccc2C(F)(F)F)cc1	·	·	·	–
C=C[C@@]1(C)C=C2C(=O)C(O)=C3[C@](C)(C(=O)O)CC[C@@H]4C[C@]34[C@]2(O)C(=O)C1	·	18.5µM	–	·
SMILES	SNCA expr inh	HEK293 viab	IP6K1 inh	KDM5B inhibitor
O=C(NCc1cccc(F)c1)c1ccc2nccn2c1	–	–	–	·
O=C(c1cccc2[nH]ccc12)N1CC(Oc2cccc(-c3nc(-c4ccccc4)no3)c2)C1	–	–	–	25µM
O=C(Nc1ccc(Cl)nc1)c1cccn2nccc12	–	–	–	35µM
O=S(=O)(NCc1ccc(N2CCCC2)nc1)c1ccc2c(c1)CCCC2	·	·	·	–
O=C(NCc1cccs1)c1nc(-c2ccsc2)c2ccccn12	–	–	–	40µM
O=C(NCCCc1ccccc1)c1n[nH]c2c1CN(C(=O)c1ccc(F)c(F)c1)CC2	–	–	–	·
Cc1c(-c2ccccc2F)[nH]c2ccc(CNC(=O)CCc3cnccn3)cc12	–	–	–	13µM
COCCN1CCNc2cc(Nc3cccc(N(C)C)c3)ncc2C1	–	–	–	35µM
Cc1ccc2c(C(=O)NCc3ccc(C(F)(F)F)cc3)cc(NC(=O)C(C)C)cc2n1	–	–	–	16µM
CN1CCC2(C1)CN(Cc1ccccc1)c1ccc(C(=O)NC3CC3)cc12 (stereo not drawn)	–	–	–	35.5µM
CCCCn1nc(C(=O)Nc2ccc(OC)c(OC)c2)c2ccccc2c1=O	·	·	·	–
COc1cc2c(cc1OC)C(C[C@H]1CN(C(=O)c3ccccc3)CC[C@H]1CC(=O)O)=NCC2	–	–	–	–
CN(C)C(=O)c1cccnc1OC1CCNCC1	–	–	–	?
COc1ccc(CC(=O)N[C@H]2[C@H](O)[C@H](O)C[C@@H]2c2ccc(N3CCOCC3)nc2)cc1	–	–	–	32µM
